From PubChem BioAssay AID485314 (National Center for Advancing Translational Sciences (NCATS), 2010)
In all, about 340,000 compounds went through this assay and about 4,500 (1.3%) were called active. Inconclusive results (about 5%) are left out. The full list was thinned out, with actives kept by preference. A number with no mark means an inactive call. Calls follow the shape of the dose curve; as a rule, active = well fitted inhibition curve with a large enough effect; inconclusive = small, poorly fitted or top-dose-only effect, or another doubt; inactive = no such curve, though single readings can be large or run the other way.

These molecules were tested against DNA polymerase beta (Homo sapiens) (UniProt P06746) (assay: qHTS Assay for Inhibitors of DNA Polymerase Beta). Conditions: Pol beta primer extension/strand displacement, fluorescence kinetic; series mostly up to 114 µM; activity change, negative = inhibition: at the top concentration.
How it was run: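 Curves were derived by four-parameter Hill fits of normalized qHTS data. The kinetic fluorescent primer-extension read was taken at 0 and 10 min after 50 nM substrate, following a 15 min room-temperature preincubation of 10 nM enzyme with compounds.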
% is scaled to controls: 0 for no effect and ±100 for the full control effect; potency is read from the fitted curve at half-maximal effect.

SMILES | activity change, negative = inhibition [%] | Potency
CCC1=Nc2cc(C(=O)NCC(C)c3ccccc3)ccc2Sc2ccc(C)cc21 (centres undefined) | -9.44 | –
O=S(=O)(c1ccc2nc(NCc3ccccc3Cl)ccc2c1)N1CCCCC1 | 6.35 | –
CCc1nc(Nc2ccc(NC(C)=O)cc2)c2oc3ccccc3c2n1 | 13.3 | –
Cc1ccc(Nc2c(-c3ccc(Cl)cc3)nc3sccn23)c(C)c1 | 3.67 | –
Cc1ccccc1Nc1nnc(SCC(=O)c2cc3ccccc3o2)s1 | -1.02 | –
Nc1[nH]c(=S)nc2nc(-c3ccccc3)c(-c3ccccc3)nc12 | – | 22.4 µM (active)
Cc1ccc2nc(-c3ccncc3)cc(C(=O)Nc3ccc4c(c3)OCCO4)c2c1 | 10.7 | –
COc1ccc(C(=O)Nc2cccc(C(=O)OCc3cc(=O)n4c5c(sc4n3)CCCC5)c2)cc1 | -16.3 | –
Cc1ccc(-n2ncc3c(=O)n(-c4ccc(C)c(C)c4)c(-c4ccco4)nc32)cc1 | -0.115 | –
C/C(=N\Nc1ccc(S(N)(=O)=O)cc1[N+](=O)[O-])c1cccs1 | – | 11.2 µM (active)
COc1ccccc1C(=O)OCc1cc(=O)n2nc(-c3cccs3)sc2n1 | – | 17.8 µM (active)
Cc1nn(CC(=O)N/N=C/c2ccc(F)cc2)c(C)c1[N+](=O)[O-] | 30.3 | –
Cc1ccc(C)c(NC(=O)CSC2=Nc3ccccc3N=C(c3ccc(F)cc3)C2)c1 | 19.4 | –
CCOC(=O)c1ccc(-c2ccc(/C=C(\C#N)C(=O)Nc3ccc(OCC)cc3)o2)cc1 | 78.1 | –
Cc1cc(=O)n2[nH]c(-c3sccc3-n3c(C)ccc3C)cc2n1 | – | 44.7 µM (active)
Cc1cccc(C(C)C)c1NC(=O)C(NS(=O)(=O)c1cccc2nsnc12)c1ccccc1 (centres undefined) | 4.29 | –
COc1ccc(NC(=O)NC(C)c2c(-n3cccc3)sc(C)c2C)cc1OC (centres undefined) | -0.276 | –
Cc1nnc(NC(=O)CSc2nc3c([nH]c4ccccc43)c(=O)n2-c2cccc(Cl)c2)s1 | 2.52 | –
Nc1c(Cl)cc(S(N)(=O)=O)cc1S(N)(=O)=O | – | 25.1 µM (active)
CCCn1c2ccccc2c2cnn(CC(=O)N(C)c3ccccc3CC)c(=O)c21 | 0.302 | –
CCOC(=O)c1ccc(NC(=O)CNC(=O)c2ccco2)cc1 | – | 56.2 µM (active)
O=C(Cc1ccc(F)cc1)N/N=C/c1ccc2c(c1)OCO2 | 90.3 | –

SMILES | activity change, negative = inhibition [%] | Potency
CCN(CC)C(=O)CSc1nc2ccsc2c(=O)n1Cc1ccccc1Cl | -18.1 | –
O=C(Cc1ccc([N+](=O)[O-])cc1)N/N=C/c1ccco1 | 5.52 | –
CCn1cc(C(=O)NCCc2ccccc2)c(=O)c2cc(S(=O)(=O)N3CCCCCC3)ccc21 | 13 | –
Cc1nn(-c2ccc(N3CCCCC3)nn2)c(C)c1CCC(=O)NCc1ccccc1F | 4.44 | –
CC1(C)Cc2c(C#N)c(SCc3nc4ccccc4[nH]3)nc(N3CCOCC3)c2CO1 | 22.2 | –
COc1ccc(C(=O)COC(=O)CCCC(=O)Nc2cc(C(F)(F)F)ccc2Cl)cc1 | -2.85 | –
COc1ccc(NC(=O)c2cnc(NS(=O)(=O)c3ccccc3)nc2)cc1 | 5.86 | –
Cc1cccc(Cn2c(SCc3ccc(C(=O)N4CCC(C)CC4)cc3)nc3ccncc32)c1 | 19.7 | –
O=S(=O)(NCC(c1ccccc1)N1CCc2ccccc21)c1ccccc1 (centres undefined) | 24.4 | –
Cc1c(Cl)cnc(NC(=O)COC(=O)c2ccc(S(=O)(=O)NCc3ccco3)cc2)c1Cl | – | 31.6 µM (active)
CC(=O)Nc1ccc(NC(=O)COc2ccc(-c3ccccc3)cc2)cc1 | 2.33 | –
CCC(c1nnnn1C1CCCC1)N1CCN(C(=O)c2ccco2)CC1 (centres undefined) | – | 44.7 µM (active)
COc1ccccc1N1CC(C(=O)Nc2ccc(S(=O)(=O)N3CCOCC3)cc2)CC1=O (centres undefined) | – | 79.4 µM (active)
Cc1cccc(C)c1-n1c(C)cc(/C=C2\C(=O)NN(c3ccccc3)C2=O)c1C | -1.38 | –
O=C1CCCC(O)=C1N=Nc1ccc2ncsc2c1 | – | 35.5 µM (active)
O=C(NCc1ccco1)c1cccn2c(=O)c3c4c(sc3nc12)CCCC4 | – | 50.1 µM (active)
COc1ccc(Nc2ncc3c(n2)CCN(C(=O)OC(C)(C)C)C3)cc1 | 2.37 | –
Cc1ccc(-c2nnc(Nc3cccc(Br)c3)c3ccccc23)cc1S(=O)(=O)NCC1CCCO1 (centres undefined) | 21.3 | –
COc1cccc(NC(=O)CN2C(=O)c3ccccc3Sc3ncccc32)c1 | 4.05 | –
Oc1c(C(c2ccc(F)cc2)N2CCN(Cc3ccccc3)CC2)sc2nc(-c3ccco3)nn12 (centres undefined) | -1.89 | –
CCOC(=O)C(Cc1ccc(N)cc1)N1C(=O)c2ccccc2C1=O (centres undefined) | -23.2 | –
CCc1nnc(NS(=O)(=O)c2ccc(NC(=S)NC(=O)c3cccs3)cc2)s1 | -13.3 | –

SMILES | activity change, negative = inhibition [%] | Potency
N#Cc1ccsc1NC(=O)CN1CCCCC1 | 15.9 | –
COc1ccc(Cl)cc1N(C)C(=O)c1cc2c(=O)oc3ccc(C)cc3c2s1 | -16.4 | –
CCN(CC)CCOC(=O)c1ccc(NC(=O)CNC(=O)c2ccccc2)cc1 | 8.66 | –
CSc1nn(Cc2cccc(C)c2)c(N)c1S(=O)(=O)c1ccccc1 | -2.02 | –
O=C(Nc1ccc(Oc2ccccc2)cc1)C1CCN(S(=O)(=O)c2ccc(Cl)cc2)CC1 | 0.848 | –
CCc1nnc(NC(=O)c2sc3nc(C)cc(COC)c3c2N)s1 | -0.594 | –
O=C(Cc1c(F)cccc1Cl)Nc1ccc(-n2cnnn2)cc1 | 0.175 | –
Cc1ccc2nc(-c3ccccn3)cc(C(=O)Nc3ccc4c(c3)OCO4)c2c1 | -4.44 | –
CCc1ccccc1N(C)C(=O)C1CCCN(c2ncnc3onc(-c4ccc(F)cc4)c23)C1 (centres undefined) | -20.2 | –
O=C(NCCCO)C(=O)Nc1c2c(nn1-c1ccc(F)cc1)CSC2 | -5.48 | –
CN(C)CCNC(=O)c1[nH]nc2c1CCc1ccccc1-2 | 4.83 | –
CCOc1ccc(-n2c(O)c(/C=N/Nc3nc(C)cc(C)n3)c3ccccc3c2=O)cc1 | -19.5 | –
Cc1ccc(NC(=O)CCC(=O)c2ccc(Br)cc2)cc1 | – | 89.1 µM (active)
O=C(Nc1ccc(S(=O)(=O)Nc2nccs2)cc1)c1cc(=O)[nH]c2ccccc12 | 14.3 | –
COc1cc(/C=N/NC(=O)c2cc(C)n(-c3ccc(F)cc3)c2C)cc(OC)c1O | -1.21 | –
CCc1nnc(NC(=O)Cc2cccs2)s1 | -16.2 | –
COc1cccc(CNS(=O)(=O)c2ccc3c(c2)CC(C)N3C(C)=O)c1 (centres undefined) | 10.6 | –
COc1ccc(CCNc2ncnc3c2cnn3-c2ccc(C)cc2)cc1 | 6.86 | –
CN(Cc1ccccc1)S(=O)(=O)c1ccc(F)c(C(=O)Nc2cccc(Cl)c2Cl)c1 | 3.34 | –
COc1cc([C@H](Cc2ccccc2)NC(C)=O)oc(=O)c1 | – | 17.8 µM (active)
